# Sampled rows, rich in hits. Any-hit rate of the full collection: about 11%.
# PNC assembly inh: inhibitors of perinucleolar compartment assembly | PC3M PTB-GFP, PNC prevalence imaging, 16 h; active compounds read low | activity change (PNC), negative = inhibition, % at 10 µM | actives 3.1% (n = 140,000);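 active means readout at or below -70, meaning at least 70% loss of cells showing the perinucleolar compartment, a nuclear body marking cancer cells; inconclusive means readout between -30 and a set limit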;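 further: plate controls were DMSO wells for no effect and camptothecin positive control wells for full effect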
#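 Compounds are pinned in duplicate onto adhered PC3M cells stably expressing GFP-tagged PTB and incubated 16 h at 37 C. Cells are then fixed, nuclei stained with Hoechst, and PNC-positive cells counted.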
# ALDH1A1 inh: blocks purified human ALDH1A1 activity. actives 7.3% (n = 220,000). Purified ALDH1A1, NADH fluorescence, propionaldehyde substrate. Potency, µM (highest dose often 75.3 µM), for inactives: at the top dose activity, negative = inhibition, hits mostly inhibitors;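 further: potency means the concentration at half of the fitted maximal effect; plate controls were no enzyme wells and a reference inhibitor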
# Target sequence (P00352 whole entry, looked up): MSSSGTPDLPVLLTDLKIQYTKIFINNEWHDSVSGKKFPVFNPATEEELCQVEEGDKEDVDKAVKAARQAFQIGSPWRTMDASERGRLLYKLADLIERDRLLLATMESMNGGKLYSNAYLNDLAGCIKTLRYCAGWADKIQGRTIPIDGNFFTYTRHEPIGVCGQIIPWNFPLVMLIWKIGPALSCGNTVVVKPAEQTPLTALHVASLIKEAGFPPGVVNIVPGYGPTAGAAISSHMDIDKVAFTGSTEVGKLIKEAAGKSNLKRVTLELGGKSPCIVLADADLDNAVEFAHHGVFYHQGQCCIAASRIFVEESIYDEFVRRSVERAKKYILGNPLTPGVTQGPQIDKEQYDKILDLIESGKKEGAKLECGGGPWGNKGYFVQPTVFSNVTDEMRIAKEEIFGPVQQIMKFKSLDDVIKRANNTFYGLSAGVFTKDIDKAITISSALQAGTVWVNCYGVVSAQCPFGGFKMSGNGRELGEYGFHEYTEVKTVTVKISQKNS
# KDM4E inh: inhibitors of human JMJD2E histone demethylase; JMJD2E catalytic domain, FDH-coupled NADH fluorescence (FDH is formaldehyde dehydrogenase); Potency, µM (highest dose often 57.1 µM), inactives show top-dose activity change, negative = inhibition, hits mostly inhibitors; actives 1.6% (n = 230,000); AID 2147;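 further: potency means the concentration at half of the fitted maximal effect; 0% = wells with enzyme and -100% = buffer wells without enzyme; nearly all actives have a fitted effect of over 50% in size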
# HPGD block: blocks human HPGD enzyme activity; purified HPGD, NADH fluorescence kinetic, PGE2 substrate; P15428; actives 4.3% (n = 150,000); Potency, µM, for the others: at the highest dose activity change, negative = inhibition, most hits filed as inhibitors; further: potency means the concentration at half of the fitted maximal effect
#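 20 nM HPGD preincubated 15 min at room temperature with compound in 50 mM Tris-HCl pH 8, 0.01% Tween 20. Started with 1 mM NAD+ and 30 uM prostaglandin E2; NADH fluorescence (360/450 nm) read 5 times over 30-s intervals, last minus first.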
# Starred values were filed as active, the others as inactive; ? = inconclusive; nt = not tested or not shown; [ ] = dose if it differs, or a comment. Unless noted, the call rests on the fitted dose curve; in most records, active means well fitted inhibition curve with a large enough effect (not every such curve was filed as active); inconclusive means small, poorly fitted or top-dose-only effect, or another doubt; inactive means no such curve, though single readings can be large or run the other way. Unless noted, on the % scale 0 is the no-effect control and ±100 the full control effect.
SMILES,PNC assembly inh,ALDH1A1 inh,KDM4E inh,HPGD block
Cc1nnc(SCc2nc3sc4c(c3c(=O)[nH]2)CCCC4)[nH]c1=O,nt,?,-6.4%,nt
CCOC(=O)c1c(/N=C/N(C)C)sc(/C=N/Nc2ccccc2)c1-c1ccccc1Cl,48.7,12.6µM*,?,nt
CC(C)N=C(NS(=O)(=O)NC(=O)c1ccccc1)c1ccccc1,nt,5.5%,-13.2%,nt
Cc1ccc(C(=O)Nc2ccccc2C(N)=O)o1,43.9,3.3%,-7.1%,-3.9%
S=C(c1ccc(Cl)cc1)N1CCN(Cc2ccccc2)CC1,nt,-18.3%,?,nt
CC1CCN(c2c(NCc3ccc(C(=O)N4CCc5ccccc54)cc3)c(=O)c2=O)CC1,?,?,0.5%,17.8µM*
CCc1nc(C)ccc1OC(=O)C12CC3CC(CC(C3)C1)C2,13.2,17.8µM*,?,-21.3%
COc1ccc(-n2c(C)cc(/C=N/Nc3nc(N4CCOCC4)nc(N4CCOCC4)n3)c2C)cc1,?,?,?,-10.1%
CC(C)c1ccccc1NC(=O)c1ccco1,-95.9*,-7.5%,-5.1%,7.0%
CCCC[n+]1ccn(-c2nc3ccccc3nc2[N-]S(=O)(=O)c2cccs2)c1,nt,nt,-4.6%,nt
Cc1cccc(N2C(=O)C(CC(=O)Nc3cccc(F)c3)N(CCc3ccncc3)C2=O)c1 (centres undefined),nt,-4.0%,5.5%,nt
COCCNC(=O)C(=O)N/N=C/c1ccccc1C(F)(F)F,29.0,1.8%,-3.0%,2.9%
CC(C)(C)OC=O,nt,5.8%,nt,-15.7%
COc1ccccc1CNS(=O)(=O)N(C)C,nt,3.5%,?,nt
O[C@H](C[C@@H]1CCCCN1)c1ccc2c(c1)oc1ccccc12,nt,7.7%[13.5 µM],nt,-0.7%
COc1ccc(-n2c(Cc3cccn3C)nnc2SCC(=O)Nc2ccc(C(C)=O)cc2)cc1,11.2,8.91µM*,-20.5%,-21.2%
COc1cc(/C=C/C(=O)c2cccc([N+](=O)[O-])c2)cc(OC)c1OC,-27.3,25.1µM*,-1.8%,-12.8%
COc1cccc(/C=C/C(=O)OCC(=O)NCC2CCCO2)c1 (centres undefined),-28.2,?,?,?
CCCNc1nc(C)nc2c1cnn2CCc1ccccc1,19.3,17.8µM*,-5.6%,-7.6%
COC(=O)N1CCC2(CCCN(c3ncccn3)C2)CC1,nt,-0.6%,nt,-13.3%
CSCCC(NC(=O)c1ccccc1Br)C(=O)Nc1ccc(C)cc1 (centres undefined),?,0.9%,7.7%,-7.3%
COc1ccc(C2=NN(C(N)=S)C(c3ccco3)C2)cc1 (centres undefined),nt,17.8µM*,?,nt
O=C(O)CCN1C(=O)c2ccc(NC(=O)CSc3ccccc3)cc2C1=O,-25.8,?,-5.4%,20µM*
COc1cc(/C=C2\SC(=Nc3ccccc3)N(CCc3c[nH]c4ccccc34)C2=O)ccc1OC(C)C(=O)O (centres undefined),?,6.3%,2.7%,?
c1ccc(CCN(Cc2ccccc2)C2CCN(C3CCCC3)CC2)cc1,nt,39.8µM*,3.8%,nt
SMILES,PNC assembly inh,ALDH1A1 inh,KDM4E inh,HPGD block
c1ccc(-c2nc3ccccc3o2)nc1,-16.2,?,?,?
O=C1OC(c2ccc(F)cc2)=C/C1=C\c1ccc([N+](=O)[O-])o1,nt,20µM*,?,nt
S=c1[nH]nc(-c2cccnc2)n1C1CCCCC1,-15.4,-1.1%,-4.0%,-12.9%
CCOC(=O)CCNC(C(=O)OCC)c1ccccc1 (centres undefined),-1.3,3.6%,-5.0%,-1.0%
c1ccc(-c2cc(N3CCOCC3)nc(-c3ccccc3)n2)cc1,-82.6*,-9.0%,-16.5%,-7.2%
C=CCOC(=O)C(=O)/C=C/c1coc2ccccc2c1=O,nt,31.6µM*,118.4%,nt
O=C(c1ccco1)N1CCN(C2CCCC2)CC1,-101.2*,-6.5%,?,-13.6%
CCN=C(NC#N)SCc1c(F)cccc1Cl,-109.0*,?,-1.2%,-3.3%
CC1CCCCN1S(=O)(=O)c1ccc(N(C(=O)c2cnccn2)C(C(=O)NC2CCCCC2)c2cccs2)cc1 (centres undefined),-25.5,8.91µM*,-11.5%,-8.2%
CCCn1cc(SCC(=O)NCc2ccco2)c2ccccc21,-21.9,?,-2.3%,17.8µM*
Cc1cc2c(=O)n(CC(=O)N3CCN(c4ccccc4)CC3)cnc2s1,-122.4*,2.0%,-1.4%,-4.3%
COc1ccc(Oc2ncc3nc(-c4cccs4)c(=O)n(C)c3n2)cc1,nt,?,nt,-17.7%
Cc1ccc(S(=O)(=O)NN=C2CCC(C(C)(C)C)CC2)cc1[N+](=O)[O-] (centres undefined),-26.3,6.31µM*,-7.7%,-8.1%
O=C(O)c1cccc(Cn2c(Cl)c(/C=N/NC(=O)c3ccccc3Cl)sc2=O)c1,-25.5,?,?,28.2µM*
CCN(CC)CCNC(C(=O)Nc1cc(C(F)(F)F)ccc1Cl)c1ccccc1 (centres undefined),49.0,?,-2.7%,-6.2%
COC(=O)[C@@]1(Cc2ccc(F)cc2)[C@H]2c3cc(C(=O)N(C)C)n(Cc4c(CO)[nH]cc(C)c4=O)c3C[C@H]2CN1C(=O)c1ccccc1,13.6,-10.7%,?,-15.2%
COc1ccc(S(=O)(=O)N(CCc2ccccc2)CC(N)=O)cc1,nt,7.94µM*,-3.8%,nt
COc1ccc(OCC(=O)Nc2c3c(nn2C(C)(C)C)CSC3)cc1,nt,?,8.5%,nt
Cn1c(=O)[nH]c(=O)c2c1nc(N1CCC(Cc3ccccc3)CC1)n2Cc1ccccc1,24.0,10µM*,-22.2%,-19.6%
CCN(CC)C(=O)c1ccc2nc3ccccc3nc2c1,27.7,?,4.4%,0.891µM*
C[C@@H](C(=O)Nc1ccc2ccccc2c1)[C@H]1C[C@]1(C)[C@H](NC(=O)c1cnccn1)c1ccccc1,-91.2*,11.2µM*,-2.9%,-9.1%
COc1ccc(-c2csc(NC(=S)NC(=O)/C=C/c3ccco3)n2)cc1Br,nt,5.6%,-1.4%,nt
CN(C)c1ccc(O)c2c1C[C@H]1C[C@H]3[C@@H](N(C)C)C(=O)C(C(N)=O)=C(O)[C@]3(O)C(=O)C1=C2O,nt,-6.1%[20.9 µM],?,-2.9%
COc1ccccc1N1CCN(c2nc(C)nc3c2oc2ccccc23)CC1,-101.8*,?,?,?
FC(F)Oc1ccc(NC(=S)NCc2ccccc2)cc1,10.1,2.3%,2.8%,-14.1%
SMILES,PNC assembly inh,ALDH1A1 inh,KDM4E inh,HPGD block
Cn1c(SCc2ccc(Cl)cc2)nnc1-c1ccc2nonc2c1,nt,nt,89.1%,nt
Cc1cccc(NC(=S)NC(=O)/C=C/c2ccco2)c1,nt,23.8µM*,-5.1%,nt
CC1Sc2ccccc2N(CC(=O)N(C(C)C)C(C)C)C1=O (centres undefined),1.2,3.5%,4.9%,-4.8%
S=c1[nH]nc(-c2ccncc2)n1/N=C/c1ccccc1,-27.5,?,0.4%,31.6µM*
O=C(NC1CCCC1)c1csc2c1CCCC2,1.8,?,4.7%,15.8µM*
Cc1noc(NC(=O)c2ccccc2Cl)c1C#N,14.8,12.4%,0.0%,2.9%
CC(=O)[C@]1(O)CCC2C3CC(C)C4=CC(=O)C=CC4(C)[C@@]3(F)C(O)C[C@]21C (some centres undefined),nt,-3.0%,8.6%,-1.8%
Cc1ccc(N2NC(=O)/C(=C/c3ccc(-c4ccc(Cl)c(C(=O)O)c4)o3)C2=O)cc1C,nt,?,-3.8%,nt
O=C(O)c1cccc(Cn2c(Cl)c(/C=N/Nc3ccccc3)sc2=O)c1,nt,22.4µM*,-24.2%,nt
Cc1nc2cc(C(=O)N3CCc4ccccc43)ccc2n1-c1ccc(F)c(F)c1,40.8,?,-24.8%,14.1µM*
O=C(CCCOc1ccc(Cl)cc1Cl)Nc1ccncc1,11.2,?,-0.5%,14.1µM*
COC(=O)c1ccc(C(NC(=O)OCc2ccccc2)/C(C)=C/[C@@H](C)C(=O)NCCN2CCOCC2)cc1 (some centres undefined),nt,-5.2%,12.2%,-7.4%
